Screens (PubChem)
UBC9 SUMO inh = blocks human SUMOylation mediated by UBC9. HTRF SUMOylation assay, SAE1/SAE2 + UBC9, in vitro. inhibition, % at 35 µM. 290,000 tested, 0.36% active; in the data active = inhibition above about 50%, passing the limit was not always enough
S1P4 antagonist = human S1P4 receptor antagonism | S1P4-expressing cells, antagonist mode, reporter read-out | inhibition, % at 4.98 µM | 220,000 tested, 0.26% active | O95977; in the data active = inhibition above about 29%
S1P4 ag = activates the human S1P4 receptor; AID 1509; 220,000 tested, 0.35% active; activation, % at 4.98 µM; S1P4-expressing cell line, agonist reporter assay; in the data active = activation above about 11%
S1P3 antagonist = blocks the human S1P3 receptor | Q99500 | CHO S1P3 NFAT-BLA reporter, FRET fluorescence, antagonist mode | inhibition, % at 4.98 µM | 170,000 tested, 0.27% active | AID 485;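 active = inhibition above the plate cutoff, the mean inhibition of test wells on that plate plus 3 SD, cut at about 28% in these data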;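 note: cells challenged with S1P at its EC80 of 0.8 µM; blue over green emission ratio from cleaved BLA substrate after 4 h stimulation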
p97 inhibitor = inhibitors of human p97 ATPase. recombinant p97 ATPase, Kinase-Glo ATP luminescence, 3 h. 220,000 tested, 0.42% active. P55072. inhibition, % at 8 µM; in the data active = inhibition above about 15%
Redox H2O2 prof = compounds producing H2O2 with reducing agent – biochemical, NIH compound library profiling, artefact control for MLSCN library redox annotation, primary screen. activation, % at 10 µM. DTT-dependent redox cycling H2O2, phenol red/HRP absorbance; 100% = 100 µM peroxide control, 0% = buffer. AID 878. 200,000 tested, 0.03% active;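 active = activation of at least 50% relative to the plate's high and low controls in the primary single-dose screen; inactive = activation below 50%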;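 note: compound incubated with DTT at 0.8 mM final as the reducing agent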
p97 inh conf = confirmation of human p97 ATPase inhibitors | inhibition, % at 8 µM | shares compounds with p97 inhibitor | AID 1517 | 760 tested, 44% active | recombinant p97 ATPase, Kinase-Glo ATP luminescence;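 active = percent inhibition of p97 ATPase above a set limit, the primary screen's mean plus 3 SD, cut at about 15% in these data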
Each line names hits and unclear results; the compound was inactive in the other large screens (follow-up assays come after a bar, where shown). Compounds with a hit are over-represented: about 1.1% of the library has one in this group of screens.

Cc1nc(NC(=O)c2ccccc2)sc1-c1csc(Nc2ccc(C(=O)O)cc2)n1	p97 inhibitor 15 (no result: Redox H2O2 prof) | p97 inh conf 15
CCc1nc(N)c(C#N)c(-c2ccncc2)c1C	none
Cc1ccc2c(C(=O)CCl)c(C)[nH]c2c1	p97 inhibitor 36 (no result: Redox H2O2 prof) | p97 inh conf 40
CC(C)C(NC(=O)C(NC(=O)C1OC2OC(C)(C)OC2C2OC(C)(C)OC12)C(C)C)C(=O)O (configuration not stated)	none
CCC(=O)NC1=C(Cl)C(=O)C(NC(=O)CC)=C(Cl)C1=O	UBC9 SUMO inh 76, p97 inhibitor 19 (no result: Redox H2O2 prof) | p97 inh conf inactive
CC1=NN(c2ccccc2)C(=O)C1	p97 inhibitor 20 | p97 inh conf inactive
CC(C(=O)Nc1ccc2c(c1)OCO2)N1CCN(C)CC1 (configuration not stated)	p97 inhibitor 22 (no result: Redox H2O2 prof) | p97 inh conf inactive
CC1CCCC(NCC(O)COC(c2ccc(F)cc2)c2ccc(F)cc2)C1C (configuration not stated)	p97 inhibitor 15 | p97 inh conf inactive
Cc1csc(NC(=O)CSCC(=O)O)c1-c1nc2ccccc2s1	p97 inhibitor 16 (no result: Redox H2O2 prof) | p97 inh conf 19
O=C(O)c1cc(-c2c[nH]c3ccccc23)nc2cc3ccccc3cc12	p97 inhibitor 27 (no result: Redox H2O2 prof) | p97 inh conf 27
Cc1ccc2[nH]cc(C(=O)CCl)c2c1	p97 inhibitor 33 | p97 inh conf 46
O=C(OCc1ccccc1)C1=[N+]([O-])OC(C(=O)OCc2ccccc2)C1c1c[nH]c2ccccc12 (configuration not stated)	p97 inhibitor 28 (no result: S1P3 antagonist) | p97 inh conf 36
COc1ccc(/C(O)=C2/C(=O)C(=O)N(c3ccccn3)C2c2ccc(F)cc2)cc1 (configuration not stated)	none (no result: S1P4 antagonist, S1P4 ag, S1P3 antagonist, p97 inhibitor, Redox H2O2 prof)
CC(=O)c1nnn(-c2c(F)cccc2F)c1C	none (no result: Redox H2O2 prof)
Cc1cccc(N=C2NC(=O)/C(=C/C=C/c3ccco3)S2)c1C	UBC9 SUMO inh 58, p97 inhibitor 21 | p97 inh conf inactive
O=Cc1cn(-c2ccccc2)nc1-c1ccccc1	none (no result: S1P4 antagonist, S1P4 ag, S1P3 antagonist, p97 inhibitor, Redox H2O2 prof)
COc1ccc(/C=N/NC(=O)c2ccc(N)cc2)cc1Cn1cc([N+](=O)[O-])cn1	p97 inhibitor 20 | p97 inh conf inactive
CO[C@H]1C[C@@H]2CC[C@@H](C)[C@@](O)(O2)C(=O)C(=O)N2CCCC[C@H]2C(=O)O[C@H]([C@H](C)C[C@@H]2CC[C@@H](O)[C@H](OC)C2)CC(=O)[C@H](C)C=C(C)[C@@H](O)[C@@H](OC)C(=O)[C@H](C)C[C@H](C)C=CC=CC=C1C	none (no result: S1P4 antagonist, S1P4 ag, S1P3 antagonist, p97 inhibitor, Redox H2O2 prof)
CC1(C)Cc2c(cnn2-c2ccc(F)cc2)C(NC(=O)CCN2CCCCC2=O)C1 (configuration not stated)	none (no result: S1P4 antagonist, S1P4 ag, S1P3 antagonist, p97 inhibitor, Redox H2O2 prof)
O=C(NCCC1CC1(Cl)Cl)Nc1ccccc1 (configuration not stated)	p97 inhibitor 23 (no result: Redox H2O2 prof) | p97 inh conf inactive
Cc1ccc(C)c(NC(=O)c2cnc3n(c2=O)CCS3)c1	p97 inhibitor 29 | p97 inh conf 20
CC1CC(C)(C)Nc2ccc(OC(=O)c3ccco3)cc21 (configuration not stated)	none
CC1=NN(Cc2ccccc2)C(=O)C1	p97 inhibitor 21 | p97 inh conf inactive
COc1cc(-c2ccc(NC(=O)CN3CCCCC3)c(OC)c2)ccc1NC(=O)CN1CCCCC1	none (no result: UBC9 SUMO inh)
CCOc1ncccc1C(=O)Nc1ccc(F)c(Cl)c1	none
COc1ccc(CCNC(=O)CCc2cn(C)c3ccccc23)c(OC)c1OC	none (no result: S1P4 antagonist, S1P4 ag, S1P3 antagonist, p97 inhibitor, Redox H2O2 prof)
O=C(COC(=O)c1ccc2c(c1[N+](=O)[O-])C(=O)c1ccccc1C2=O)NC1CC1	p97 inhibitor 23 | p97 inh conf 29
O=C(c1ccc([N+](=O)[O-])cc1)N1CCN(c2cccc3[nH]ccc23)CC1	none (no result: Redox H2O2 prof)
O=C(Cc1ccc(Cl)cc1)Nc1ccc(NC(=O)c2cccs2)cc1	p97 inhibitor 15 | p97 inh conf inactive
CC(C)N(C(=O)COC(=O)[C@H](C)NC(N)=O)c1ccccc1	p97 inhibitor 15 | p97 inh conf inactive
CCC(=O)Nc1nc(C)c(-c2csc(Nc3ccc(C(=O)O)cc3)n2)s1	none (no result: S1P4 antagonist, S1P4 ag, S1P3 antagonist, p97 inhibitor, Redox H2O2 prof)
COc1ccc(CC(=O)N2CCN(c3ccccc3OC)CC2)cc1OC	none (no result: S1P4 antagonist, S1P4 ag, S1P3 antagonist, p97 inhibitor, Redox H2O2 prof)
C/C=C(/C(=C/C)c1ccc(O)cc1)c1ccc(O)cc1	none
